# GSH bead fluor: compound fluorescence on glutathione beads, profiling panel, artefact control, biophysical, 488/530 nm, flow cytometry. fluorescence (KMESF) at 10 µM. actives 0.25% (n = 190,000). GSH beads flow cytometry, compound fluorescence 488/530 nm; stronger effect = higher value. AID 1776, 2009; in the data active = fluorescence above about 89;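 also: glutathione beads carrying GST-tagged Bcl family fusion proteins plus one bare bead set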
# RGS7-Gao reg: RGS7-Galphao binding modulators, primary screen, biochemical, multiplexed bead flow cytometry; Guanine nucleotide-binding protein G(o) subunit alpha (Homo sapiens), P09471; AID 1439, 2008; actives lie on both sides; actives 0.35% (n = 220,000); binding response (% of control), % at 10 µM; in the data active = binding response below about 49% or above about 150%; inconclusive = no clear call, values can overlap the other calls; inactive = in between;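 also: fluorescent Galphao held in activated GDP-AlF4 state binding bead-coupled RGS7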
# Target sequence (P09471 whole entry, looked up): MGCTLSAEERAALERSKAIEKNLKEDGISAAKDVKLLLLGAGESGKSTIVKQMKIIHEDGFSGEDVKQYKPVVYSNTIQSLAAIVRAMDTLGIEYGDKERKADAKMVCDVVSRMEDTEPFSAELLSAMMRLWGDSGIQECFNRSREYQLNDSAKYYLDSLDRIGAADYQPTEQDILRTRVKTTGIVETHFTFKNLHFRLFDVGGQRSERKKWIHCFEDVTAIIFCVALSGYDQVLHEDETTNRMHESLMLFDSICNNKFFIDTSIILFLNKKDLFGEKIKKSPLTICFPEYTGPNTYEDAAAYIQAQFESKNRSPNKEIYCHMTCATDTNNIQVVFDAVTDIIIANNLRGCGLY
# RGS16-Gao: modulators of RGS16 binding to Galphao, primary screen, biochemical, human proteins, multiplexed bead flow cytometry; bead-based flow cytometry RGS16-Galphao binding, fluorescence; actives lie on both sides; binding response (% of control), % at 10 µM; actives 0.38% (n = 220,000);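 also: Galphao activated by GDP with aluminum fluoride before binding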
# Target sequence (O15492 whole entry, looked up): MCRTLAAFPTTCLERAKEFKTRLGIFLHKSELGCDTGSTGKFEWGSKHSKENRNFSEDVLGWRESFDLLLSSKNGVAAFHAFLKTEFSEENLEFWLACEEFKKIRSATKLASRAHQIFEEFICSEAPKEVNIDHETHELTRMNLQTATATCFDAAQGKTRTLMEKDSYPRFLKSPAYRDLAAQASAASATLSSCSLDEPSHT
# Target sequence (P09471 whole entry, looked up): as the sequence (P09471 whole entry, looked up) above
# RGS4-Gao reg: modulators of RGS4 binding to Galphao, primary screen, biochemical, multiplexed bead flow cytometry; Guanine nucleotide-binding protein G(o) subunit alpha (Homo sapiens), P09471; actives lie on both sides; binding response (% of control), % at 10 µM; actives 0.33% (n = 220,000); AID 1415, 2008; in the data active = binding response below about 49% or above about 150%; inactive = in between;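 also: fluorescent Galphao activated with aluminum fluoride binding bead-coupled RGS4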
# RGS8-Gao: RGS8-Galphao binding modulators, primary screen, biochemical, multiplexed bead flow cytometry. Guanine nucleotide-binding protein G(o) subunit alpha (Homo sapiens), P09471. actives lie on both sides. response (percent of control binding), % at 10 µM. actives 0.34% (n = 220,000); in the data active = response below about 60% or above about 140%; inactive = in between;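 also: Galphao activated as the GDP aluminium fluoride complex binding bead-coupled RGS8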
# Avidin fluor: green autofluorescence of compounds with avidin beads – biophysical, 488/530 nm, flow cytometry, artefact control, profiling panel | compound fluorescence 488/530 nm; stronger effect = higher value | actives 0.38% (n = 220,000) | fluorescence (KMESF) at 10 µM | AID 1775, 2009; in the data active = fluorescence above about 47
# RGS-Gao: modulators of RGS–Galpha-o binding, primary screen, biochemical, multiplexed beads, flow cytometry, RGS4/7/8/16/19; AID 1504, 2009; multiplexed bead flow cytometry; RGS4–Galpha-o binding response, % at 10 µM; shares compounds with RGS16-Gao; actives 99% (n = 1,600);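 also: fluorescently labeled Galpha-o bound to GDP with aluminium fluoride binding biotinylated RGS beads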
# Biotin-avidin: disruption of biotin probe capture by avidin, counter-screen for RGS protein interaction modulators, biochemical, flow cytometry, bead-based | streptavidin beads, fluorescein-biotin binding | 1,700 tested, under 10 active | AID 1783, 2009 | inhibition, % at 10 µM | shares compounds with RGS16-Gao;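 active = inhibition above 50%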;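 also: median green fluorescence of gated singlet beads compared with DMSO control wells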
# RGS8-Gao confirm: RGS8-Galphao binding modulators, confirmation, biochemical, multiplexed bead flow cytometry, single concentration; shares compounds with RGS16-Gao; actives 3% (n = 1,700); binding response (% of control), % at 10 µM; AID 1836, 2009; bead-based flow cytometry RGS8-Galphao binding, fluorescence; actives lie on both sides; in the data active = binding response below about 72% or above about 130%; inactive = in between;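 also: Galphao activated as GDP AlF4 complex before binding bead RGS8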
# RGS7-Gao single: RGS7-Galphao binding modulators, confirmation, biochemical, multiplexed bead flow cytometry, single concentration. shares compounds with RGS16-Gao. bead-based flow cytometry RGS7-Galphao binding; actives lie on both sides. response (percent of control binding), % at 10 µM. actives 7.8% (n = 1,700). AID 1837, 2009; in the data active = response below about 75% or above about 130%; inactive = in between;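 also: fluorescent Galphao activated with GDP and aluminum fluoride binding bead-coupled RGS7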
# RGS16-Gao conf: modulators of RGS16-Galphao protein binding, confirmation, biochemical, single concentration, multiplexed bead flow cytometry. AID 1838, 2009. bead-based flow cytometry; actives lie on both sides. actives 4% (n = 1,700). shares compounds with RGS16-Gao. response (% of control binding), % at 10 µM; in the data active = response below about 74% or above about 130%; inactive = in between;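 also: Galphao activated as the GDP aluminium fluoride complex binding bead-coupled RGS16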
# RGS4-Gao confirm: modulators of RGS4-Galphao protein binding, confirmation, biochemical, single concentration, multiplexed bead flow cytometry | shares compounds with RGS16-Gao | actives lie on both sides | binding response (% of control), % at 10 µM | actives 4% (n = 1,700); in the data active = binding response below about 74% or above about 130%; inactive = in between
# RGS19-Gao conf: regulators of RGS19-Galphao binding, confirmation, biochemical, single point, multiplexed bead flow cytometry. shares compounds with RGS16-Gao. bead-based flow cytometry RGS19-Galphao binding; actives lie on both sides. response (percent of control binding), % at 10 µM. actives 5% (n = 1,700); in the data active = response below about 50% or above about 160%; inactive = in between
# Hits are given with their value; i = inactive; ? = inconclusive; nt = no result given; ! = not confirmed by another sample; [ ] = dose if it differs, or a comment. Hits are enriched below; roughly 1.2% of the tested compounds scored in any of these assays. Unless noted, no rule for the calls is given here.
SMILES,GSH bead fluor,RGS7-Gao reg,RGS16-Gao,RGS4-Gao reg,RGS8-Gao,Avidin fluor,Biotin-avidin,RGS8-Gao confirm,RGS7-Gao single,RGS16-Gao conf,RGS4-Gao confirm,RGS19-Gao conf,others
CCOP(=S)(OCC)c1ccc(N(C)C)cc1,i,i,i,i,149[activator],i,i,i,i,i,i,i,RGS-Gao=123
Nc1c2c(nc3sc4c(c13)CCCCC4)CCCC2,i,i,i,i,i,i,nt,nt,nt,nt,nt,nt,
COC(=O)c1ccc(CN2CCN(Cc3ccccc3)CC2)cc1,i,i,i,i,i,i,nt,nt,nt,nt,nt,nt,
Cc1nc2ccc(P(=O)(O)O)cc2s1,i,i,i,i,i,i,nt,nt,nt,nt,nt,nt,
Cc1c2ccncc2c(C)c2c1[nH]c1ccccc12,i,i,i,154[activator],i,i,i,i,i,i,i,i,
CC(=O)N1CC(=O)Nc2ccc(Cl)cc2C1c1ccc(F)cc1 (centres undefined),i,19,11,25,15,i,i,i,i,i,i,i,
O=c1[nH]c(O)c(N=Nc2ccc(S(=O)(=O)N3CCOCC3)cc2)c(=O)[nH]1,i,i,i,i,i,i,nt,nt,nt,nt,nt,nt,
Cc1cc(Cl)nc(N)n1,i,i,i,i,146[activator],i,i,i,i,i,i,i,RGS-Gao=114
COC(=O)C1=CCCN(C)C1,i,5.1,13,16,21,i,i,i,i,i,i,i,
O=c1[nH]c2ccccc2o1,i,i,i,i,i,i,nt,nt,nt,nt,nt,nt,
C=CCn1c(O)c(C(C)=NCc2cc(OC)cc(OC)c2)c(=O)[nH]c1=O,i,i,i,i,i,i,nt,nt,nt,nt,nt,nt,
O=C1CN=C(c2ccc(Br)cc2)c2c(sc3c2CCCC3)N1CCN1CCCCC1,i,i,i,i,i,i,nt,nt,nt,nt,nt,nt,
Cc1ccccc1-n1c(O)c(/C=N/N2CCOCC2)c(=O)[nH]c1=S,i,i,i,150[activator],i,78,i,i,i,i,i,i,
Cn1cccc1CN1CCN(C(=O)COc2ccccc2)CC1,i,i,i,i,i,i,nt,nt,nt,nt,nt,nt,
Cc1ccccc1-n1c(O)c(C=Nc2ccc(N(C)C)cc2)c(=O)[nH]c1=O,i,i,i,i,i,i,nt,nt,nt,nt,nt,nt,
O=c1[nH]c(=O)n(Cc2ccc(F)cc2)c(O)c1C=NCCCO,i,156[activator],i,i,i,122,i,i,i,i,i,i,RGS-Gao=110
BrCC1C[n+]2c(SCc3ccccc3)nc3sc4c(c3c2O1)CCCC4 (centres undefined),nt,?,221[activator],249[activator],i,117,i,i,i,i,i,i,
CCN1CCN(c2cc(N3CCCC3)c(F)cc2[N+](=O)[O-])CC1,i,i,184[activator],i,i,i,i,i,62,i,i,i,RGS-Gao=108
CCOP(=O)(C#CC(C)(C)C)C(O)(c1ccccc1)C(F)(F)F (centres undefined),i,i,i,i,i,i,nt,nt,nt,nt,nt,nt,
O=c1[nH]c(=O)n(Cc2ccc(F)cc2)c(O)c1C=NCCCn1ccnc1,i,i,i,i,i,i,nt,nt,nt,nt,nt,nt,
CN1C(=O)NC(=O)/C(=C/c2ccc([N+](=O)[O-])o2)C1=O,nt,?,i,i,58,i,nt,nt,nt,nt,nt,nt,RGS-Gao=88
CC(C)N1CC=C(c2c[nH]c3ccccc23)CC1,i,i,i,i,i,i,nt,nt,nt,nt,nt,nt,
Cn1nc(-c2ccc(OCC(=O)N3CCN(Cc4ccccc4)CC3)cc2)c2ccccc2c1=O,i,42!,i,35!,i,i,i,i,i,i,i,i,
CCC(=O)N1CC(=O)Nc2ccc(Cl)cc2C1c1ccc(F)cc1 (centres undefined),i,i,i,i,i,i,nt,nt,nt,nt,nt,nt,
CC1(C)CC(=O)C(C=NCCN2CCN(C(=O)Cc3ccc(Cl)cc3)CC2)=C(O)C1,i,i,i,i,i,i,nt,nt,nt,nt,nt,nt,
SMILES,GSH bead fluor,RGS7-Gao reg,RGS16-Gao,RGS4-Gao reg,RGS8-Gao,Avidin fluor,Biotin-avidin,RGS8-Gao confirm,RGS7-Gao single,RGS16-Gao conf,RGS4-Gao confirm,RGS19-Gao conf,others
O=c1[nH]c(=S)[nH]c(O)c1N=Nc1ccc(S(=O)(=O)N2CCOCC2)cc1,nt,?,-19,-36,0.7,i,i,i,i,i,i,i,
O=C1NC(=O)N(CC2CCCO2)C(=O)/C1=C/c1cccs1 (centres undefined),nt,?,i,185[activator],i,75,i,i,i,i,i,i,
c1ccc2c(c1)[nH]c1cnccc12,i,i,i,i,i,i,nt,nt,nt,nt,nt,nt,
Cc1c(N=Nc2c(O)n(C)c(=O)n(C)c2=O)c(=O)n(-c2ccccc2)n1C,i,i,i,i,58,i,i,i,i,i,i,i,RGS-Gao=65
CCSC1=NN1c1cc(C)nc(N)n1,nt,?,i,i,i,i,nt,nt,nt,nt,nt,nt,
CC/C(=N\Nc1ccccc1)c1c(O)n(-c2ccc(OC)cc2)c(=O)[nH]c1=O,nt,?,i,i,i,i,nt,nt,nt,nt,nt,nt,
CC(C)NS(=O)(=O)c1ccc(OCC(=O)N2CCN(C)CC2)cc1,i,i,i,i,185[activator],i,nt,nt,nt,nt,nt,nt,RGS-Gao=134
C1=C(c2c[nH]c3ccccc23)CCNC1,i,151[activator],i,167[activator],i,i,i,i,135[activator],i,i,i,
CCN(CC)c1ccc(/C=C2/C(=O)NC(=O)N(CC3CCCO3)C2=O)cc1 (centres undefined),i,i,i,i,i,i,nt,nt,nt,nt,nt,nt,

# High-throughput results from PubChem.
